Measurements published in paper PMC7862700, “An all-to-all approach to the identification of sequence-specific readers for epigenetic DNA modifications on cytosine”.

Key:
Assay in all cases: DAPPL (digital affinity profiling via proximity ligation, sequencing); 10 mM Tris-HCl pH 7.5, 50 mM NaCl, 1 mM DTT, 4% glycerol, room temperature, 30 min; GST-TFs on glutathione beads, 16-mer random dsDNA library, 0.1% formaldehyde crosslink after washing; high values mean tight binding
ETV5 = ETV5 (Homo sapiens, UniProt P41161 1-510); settings: protein: recombinant; tags: N-terminal GST; dsDNA, one strand shown
In short: (§1)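 Sequencing on an Illumina NextSeq500 followed washing, crosslinking with 0.1% formaldehyde, proximity ligation (BsaI/T4 ligase, 1 h, 37 °C) and PCR amplification of pools that had been incubated for 30 min at room temperature with 200 nmole of a random double-stranded 16-mer DNA library in Tris/NaCl/DTT/glycerol buffer. Each pool held DNA-barcoded human transcription factors, expressed in yeast as GST fusions and captured on glutathione beads, plus a tag-only sample. Binding signal is a hexamer's read frequency for a factor divided by its frequency in the tag-only sample.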

HSF1 = HSF1 (Homo sapiens, UniProt Q00613 1-529); settings: protein: recombinant; tags: N-terminal GST; chain copies: 3; dsDNA, one strand shown
In short: as §1

ELF4 = ELF4 (Homo sapiens, UniProt Q99607 1-663); settings: protein: recombinant; tags: N-terminal GST; dsDNA, one strand shown
In short: as §1

ELK4 = target: T1, ELK4 (Homo sapiens, UniProt P28324-2 1-405); settings: protein: recombinant; tags: N-terminal GST; dsDNA, one strand shown
T1 sequence: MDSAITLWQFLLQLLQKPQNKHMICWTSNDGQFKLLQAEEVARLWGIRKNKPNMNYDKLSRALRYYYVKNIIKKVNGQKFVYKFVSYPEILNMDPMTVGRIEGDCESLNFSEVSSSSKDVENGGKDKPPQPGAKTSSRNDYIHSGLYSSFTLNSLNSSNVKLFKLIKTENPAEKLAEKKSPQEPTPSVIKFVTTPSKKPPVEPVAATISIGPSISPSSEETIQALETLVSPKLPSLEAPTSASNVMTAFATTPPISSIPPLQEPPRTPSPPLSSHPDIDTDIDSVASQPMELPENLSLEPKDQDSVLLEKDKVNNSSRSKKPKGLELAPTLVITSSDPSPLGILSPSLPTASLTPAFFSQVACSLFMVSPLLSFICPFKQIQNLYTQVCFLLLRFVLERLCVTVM
In short: as §1

ERF = target: T2, ERF (Homo sapiens, UniProt P50548 1-548); settings: protein: recombinant; tags: N-terminal GST; dsDNA, one strand shown
T2 sequence: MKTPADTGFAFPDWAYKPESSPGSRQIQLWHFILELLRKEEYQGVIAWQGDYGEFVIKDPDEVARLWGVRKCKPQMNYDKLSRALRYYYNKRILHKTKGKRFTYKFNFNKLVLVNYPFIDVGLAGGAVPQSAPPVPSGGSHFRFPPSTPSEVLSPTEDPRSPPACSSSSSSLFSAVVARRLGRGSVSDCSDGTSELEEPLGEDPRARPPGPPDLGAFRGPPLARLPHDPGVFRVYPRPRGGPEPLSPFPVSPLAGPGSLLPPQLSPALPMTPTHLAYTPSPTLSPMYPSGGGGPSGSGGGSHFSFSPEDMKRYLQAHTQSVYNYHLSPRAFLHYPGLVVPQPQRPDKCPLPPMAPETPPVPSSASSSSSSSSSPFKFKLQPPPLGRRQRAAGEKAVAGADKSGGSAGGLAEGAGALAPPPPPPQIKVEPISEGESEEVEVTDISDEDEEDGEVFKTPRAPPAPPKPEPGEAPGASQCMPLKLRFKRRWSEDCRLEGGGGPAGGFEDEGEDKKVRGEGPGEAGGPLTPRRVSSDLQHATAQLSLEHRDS
In short: as §1

ETV3L = target: T3, ETV3L (Homo sapiens, UniProt Q6ZN32 1-361); settings: protein: recombinant; tags: N-terminal GST; dsDNA, one strand shown
T3 sequence: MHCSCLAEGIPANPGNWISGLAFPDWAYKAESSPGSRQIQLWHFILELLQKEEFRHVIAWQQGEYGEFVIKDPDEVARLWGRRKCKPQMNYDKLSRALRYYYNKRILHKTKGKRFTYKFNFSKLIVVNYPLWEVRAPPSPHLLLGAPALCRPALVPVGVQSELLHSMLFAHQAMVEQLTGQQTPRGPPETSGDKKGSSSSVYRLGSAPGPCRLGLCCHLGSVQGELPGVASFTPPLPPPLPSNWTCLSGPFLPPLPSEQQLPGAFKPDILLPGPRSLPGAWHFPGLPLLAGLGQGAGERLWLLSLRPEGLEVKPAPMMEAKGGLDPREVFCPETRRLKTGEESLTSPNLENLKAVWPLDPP
In short: as §1

ETV7 = target: T4, ETV7 (Homo sapiens, UniProt Q9Y603 1-341); settings: protein: recombinant; tags: N-terminal GST; dsDNA, one strand shown
T4 sequence: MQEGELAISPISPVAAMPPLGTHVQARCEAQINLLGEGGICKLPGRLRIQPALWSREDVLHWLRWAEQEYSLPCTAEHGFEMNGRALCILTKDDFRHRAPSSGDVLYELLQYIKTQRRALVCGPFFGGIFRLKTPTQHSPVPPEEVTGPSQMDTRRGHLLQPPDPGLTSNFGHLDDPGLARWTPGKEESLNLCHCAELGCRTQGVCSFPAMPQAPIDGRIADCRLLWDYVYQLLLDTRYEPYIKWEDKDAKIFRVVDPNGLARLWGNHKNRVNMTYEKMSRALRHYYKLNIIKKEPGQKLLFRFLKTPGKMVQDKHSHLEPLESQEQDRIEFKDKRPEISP
In short: as §1

ELF5 = target: T5, ELF5 (Homo sapiens, UniProt Q9UKW6-2 1-255); settings: protein: recombinant; tags: N-terminal GST; dsDNA, one strand shown
T5 sequence: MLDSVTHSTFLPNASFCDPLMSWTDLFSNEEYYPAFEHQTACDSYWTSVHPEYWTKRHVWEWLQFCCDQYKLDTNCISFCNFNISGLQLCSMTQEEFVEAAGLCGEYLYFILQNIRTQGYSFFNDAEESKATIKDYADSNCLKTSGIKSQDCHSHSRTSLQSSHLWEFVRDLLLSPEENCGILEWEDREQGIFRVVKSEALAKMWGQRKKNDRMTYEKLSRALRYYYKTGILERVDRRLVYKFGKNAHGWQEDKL
In short: as §1

FEV = target: T6, FEV (Homo sapiens, UniProt Q99581 1-238); settings: protein: recombinant; tags: N-terminal GST; dsDNA, one strand shown
T6 sequence: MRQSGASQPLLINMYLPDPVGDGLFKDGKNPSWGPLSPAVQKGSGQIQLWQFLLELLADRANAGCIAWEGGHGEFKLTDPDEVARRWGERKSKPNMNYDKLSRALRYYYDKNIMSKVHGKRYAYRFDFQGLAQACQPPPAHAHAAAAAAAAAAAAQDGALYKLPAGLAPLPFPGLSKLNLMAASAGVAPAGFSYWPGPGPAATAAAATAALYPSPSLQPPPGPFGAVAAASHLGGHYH
In short: as §1

ETV2 = target: T7, ETV2 (Homo sapiens, UniProt O00321 1-342); settings: protein: recombinant; tags: N-terminal GST; dsDNA, one strand shown
T7 sequence: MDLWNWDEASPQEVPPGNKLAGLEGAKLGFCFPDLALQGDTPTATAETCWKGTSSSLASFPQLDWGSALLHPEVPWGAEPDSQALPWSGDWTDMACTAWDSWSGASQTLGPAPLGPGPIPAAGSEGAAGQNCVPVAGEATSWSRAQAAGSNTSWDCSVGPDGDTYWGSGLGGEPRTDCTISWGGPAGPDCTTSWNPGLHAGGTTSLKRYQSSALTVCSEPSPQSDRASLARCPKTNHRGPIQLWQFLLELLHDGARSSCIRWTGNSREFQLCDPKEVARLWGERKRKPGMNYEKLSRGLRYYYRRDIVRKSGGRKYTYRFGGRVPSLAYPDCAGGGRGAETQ
In short: as §1

ELF3 = target: T8, ELF3 (Homo sapiens, UniProt P78545 1-371); settings: protein: recombinant; tags: N-terminal GST; dsDNA, one strand shown
T8 sequence: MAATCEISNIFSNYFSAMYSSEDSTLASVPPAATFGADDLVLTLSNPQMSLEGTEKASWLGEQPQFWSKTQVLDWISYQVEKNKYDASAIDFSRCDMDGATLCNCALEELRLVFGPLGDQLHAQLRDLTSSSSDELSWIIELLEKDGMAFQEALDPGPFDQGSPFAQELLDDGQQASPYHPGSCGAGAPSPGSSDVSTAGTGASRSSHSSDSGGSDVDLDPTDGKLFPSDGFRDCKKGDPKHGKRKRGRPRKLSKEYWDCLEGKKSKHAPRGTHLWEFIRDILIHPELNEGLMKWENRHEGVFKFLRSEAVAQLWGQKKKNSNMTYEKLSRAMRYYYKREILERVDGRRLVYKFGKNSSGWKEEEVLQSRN
In short: as §1

ETV1 = ETV1 (Homo sapiens, UniProt P50549 1-477); settings: protein: recombinant; tags: N-terminal GST; dsDNA, one strand shown
In short: as §1

ETS2 = target: T9, ETS2 (Homo sapiens, UniProt P15036 1-469); settings: protein: recombinant; tags: N-terminal GST; dsDNA, one strand shown
T9 sequence: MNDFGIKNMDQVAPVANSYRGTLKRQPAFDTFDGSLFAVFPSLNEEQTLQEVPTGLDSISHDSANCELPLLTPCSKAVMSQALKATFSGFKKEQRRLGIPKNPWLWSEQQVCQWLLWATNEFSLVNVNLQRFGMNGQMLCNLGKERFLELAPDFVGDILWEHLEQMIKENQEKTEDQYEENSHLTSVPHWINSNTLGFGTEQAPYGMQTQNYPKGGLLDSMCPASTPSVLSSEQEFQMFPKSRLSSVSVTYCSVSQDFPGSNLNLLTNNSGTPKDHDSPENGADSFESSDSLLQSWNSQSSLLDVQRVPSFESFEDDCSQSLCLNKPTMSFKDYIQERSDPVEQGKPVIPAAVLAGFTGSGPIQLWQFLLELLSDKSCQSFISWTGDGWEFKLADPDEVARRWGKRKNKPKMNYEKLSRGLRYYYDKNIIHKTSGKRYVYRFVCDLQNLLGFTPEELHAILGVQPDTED
In short: as §1

ETV3 = target: T10, ETV3 (Homo sapiens, UniProt P41162-2 1-143); settings: protein: recombinant; tags: N-terminal GST; dsDNA, one strand shown
T10 sequence: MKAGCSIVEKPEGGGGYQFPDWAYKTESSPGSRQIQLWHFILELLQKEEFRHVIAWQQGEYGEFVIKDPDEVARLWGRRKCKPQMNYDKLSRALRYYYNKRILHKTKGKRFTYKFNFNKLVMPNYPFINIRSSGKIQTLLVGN
In short: as §1

ETV6 = ETV6 (Homo sapiens, UniProt P41212 1-452); settings: protein: recombinant; tags: N-terminal GST; dsDNA, one strand shown
In short: as §1

Chain of ETV5 (P41161 whole entry, the tested form may be a part): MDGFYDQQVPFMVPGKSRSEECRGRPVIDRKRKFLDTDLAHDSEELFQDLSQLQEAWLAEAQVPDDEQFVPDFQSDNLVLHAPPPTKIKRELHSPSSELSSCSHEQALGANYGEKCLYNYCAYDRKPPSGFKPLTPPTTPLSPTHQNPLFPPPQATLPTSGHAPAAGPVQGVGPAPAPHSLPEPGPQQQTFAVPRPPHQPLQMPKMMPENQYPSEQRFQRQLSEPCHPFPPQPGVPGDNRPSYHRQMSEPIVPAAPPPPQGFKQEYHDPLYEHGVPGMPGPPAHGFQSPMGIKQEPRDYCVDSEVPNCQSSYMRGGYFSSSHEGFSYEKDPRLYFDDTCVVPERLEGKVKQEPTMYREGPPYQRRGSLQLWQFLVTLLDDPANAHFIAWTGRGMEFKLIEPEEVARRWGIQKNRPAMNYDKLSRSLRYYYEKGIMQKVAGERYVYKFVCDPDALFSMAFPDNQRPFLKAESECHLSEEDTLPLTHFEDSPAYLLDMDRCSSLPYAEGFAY
Chain of HSF1 (Q00613 whole entry): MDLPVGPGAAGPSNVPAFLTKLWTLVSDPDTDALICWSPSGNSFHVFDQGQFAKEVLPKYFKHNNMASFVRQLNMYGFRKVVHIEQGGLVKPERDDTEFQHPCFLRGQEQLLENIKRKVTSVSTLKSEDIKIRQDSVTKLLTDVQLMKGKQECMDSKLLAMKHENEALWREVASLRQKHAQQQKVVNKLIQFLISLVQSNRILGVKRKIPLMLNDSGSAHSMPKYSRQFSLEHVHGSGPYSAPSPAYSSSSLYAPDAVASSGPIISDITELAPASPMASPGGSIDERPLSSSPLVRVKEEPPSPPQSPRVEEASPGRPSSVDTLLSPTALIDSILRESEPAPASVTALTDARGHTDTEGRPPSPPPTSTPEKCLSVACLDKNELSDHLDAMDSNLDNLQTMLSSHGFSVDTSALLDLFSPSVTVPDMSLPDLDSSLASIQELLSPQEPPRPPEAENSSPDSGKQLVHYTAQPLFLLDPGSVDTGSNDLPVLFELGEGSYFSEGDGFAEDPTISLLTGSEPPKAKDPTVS
Chain of ELF4 (Q99607 whole entry): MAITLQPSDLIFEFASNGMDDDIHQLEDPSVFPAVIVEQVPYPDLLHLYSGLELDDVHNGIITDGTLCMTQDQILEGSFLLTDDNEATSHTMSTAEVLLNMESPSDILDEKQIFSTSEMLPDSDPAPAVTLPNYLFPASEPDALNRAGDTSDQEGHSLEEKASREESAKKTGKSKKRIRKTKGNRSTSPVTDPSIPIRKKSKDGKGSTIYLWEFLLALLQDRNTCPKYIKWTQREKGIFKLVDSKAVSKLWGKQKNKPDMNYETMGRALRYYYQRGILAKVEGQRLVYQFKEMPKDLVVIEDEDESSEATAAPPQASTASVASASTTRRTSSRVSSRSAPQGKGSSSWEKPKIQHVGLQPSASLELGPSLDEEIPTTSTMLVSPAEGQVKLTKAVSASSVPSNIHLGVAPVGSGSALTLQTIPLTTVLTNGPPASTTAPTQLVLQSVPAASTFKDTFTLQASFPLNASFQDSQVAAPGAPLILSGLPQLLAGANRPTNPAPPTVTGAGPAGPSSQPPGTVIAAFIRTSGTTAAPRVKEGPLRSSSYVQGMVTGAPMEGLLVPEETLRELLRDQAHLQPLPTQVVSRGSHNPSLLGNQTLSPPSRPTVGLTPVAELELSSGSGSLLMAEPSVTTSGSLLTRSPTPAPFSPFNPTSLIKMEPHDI
Chain of ETV1 (P50549 whole entry): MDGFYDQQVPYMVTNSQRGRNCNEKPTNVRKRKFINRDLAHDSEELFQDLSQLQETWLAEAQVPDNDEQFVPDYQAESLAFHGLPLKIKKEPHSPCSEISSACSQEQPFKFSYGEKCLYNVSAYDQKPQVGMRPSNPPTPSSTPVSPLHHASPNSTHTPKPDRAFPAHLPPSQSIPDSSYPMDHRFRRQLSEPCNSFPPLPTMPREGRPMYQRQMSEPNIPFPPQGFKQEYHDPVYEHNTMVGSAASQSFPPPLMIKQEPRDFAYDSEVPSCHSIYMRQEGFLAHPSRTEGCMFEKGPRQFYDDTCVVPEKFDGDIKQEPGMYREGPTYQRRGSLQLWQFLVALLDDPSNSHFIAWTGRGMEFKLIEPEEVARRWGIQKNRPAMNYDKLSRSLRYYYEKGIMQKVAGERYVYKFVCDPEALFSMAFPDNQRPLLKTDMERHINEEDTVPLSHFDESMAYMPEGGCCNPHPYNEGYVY
Chain of ETV6 (P41212 whole entry): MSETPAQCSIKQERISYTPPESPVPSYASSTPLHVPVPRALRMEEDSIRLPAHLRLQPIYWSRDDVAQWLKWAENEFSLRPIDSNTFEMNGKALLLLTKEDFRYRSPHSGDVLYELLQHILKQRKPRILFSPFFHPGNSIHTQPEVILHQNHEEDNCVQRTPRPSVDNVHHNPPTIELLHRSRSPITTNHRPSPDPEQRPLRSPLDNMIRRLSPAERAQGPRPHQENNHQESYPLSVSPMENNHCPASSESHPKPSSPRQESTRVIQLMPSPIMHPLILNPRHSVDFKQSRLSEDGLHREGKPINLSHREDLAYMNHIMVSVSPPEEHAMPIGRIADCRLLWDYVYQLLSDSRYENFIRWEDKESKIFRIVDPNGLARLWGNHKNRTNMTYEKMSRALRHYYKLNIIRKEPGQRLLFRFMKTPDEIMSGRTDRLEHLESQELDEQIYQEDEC

| Sequence | binding signal (ETV5) | binding signal (HSF1) | binding signal (ELF4) | binding signal (ELK4) | binding signal (ERF) | binding signal (ETV3L) | binding signal (ETV7) | binding signal (ELF5) | binding signal (FEV) | binding signal (ETV2) | binding signal (ELF3) | binding signal (ETV1) | binding signal (ETS2) | binding signal (ETV3) | binding signal (ETV6) |
| --- | --- | --- | --- | --- | --- | --- | --- | --- | --- | --- | --- | --- | --- | --- | --- |
| CGATGA | 1.05 fold enrichment (6-mer frequency, TF over GST control) | 1.02 fold enrichment (6-mer frequency, TF over GST control) | 1.06 fold enrichment (6-mer frequency, TF over GST control) | 1.01 fold enrichment (6-mer frequency, TF over GST control) | 1.14 fold enrichment (6-mer frequency, TF over GST control) | 1.12 fold enrichment (6-mer frequency, TF over GST control) | 1.13 fold enrichment (6-mer frequency, TF over GST control) | 1.01 fold enrichment (6-mer frequency, TF over GST control) |  |  |  |  |  |  |  |
| CTGGCC | 1.19 fold enrichment (6-mer frequency, TF over GST control) | 1.01 fold enrichment (6-mer frequency, TF over GST control) | 1.2 fold enrichment (6-mer frequency, TF over GST control) | 1.35 fold enrichment (6-mer frequency, TF over GST control) | 1.19 fold enrichment (6-mer frequency, TF over GST control) | 1.11 fold enrichment (6-mer frequency, TF over GST control) | 1.03 fold enrichment (6-mer frequency, TF over GST control) | 1.01 fold enrichment (6-mer frequency, TF over GST control) | 1.13 fold enrichment (6-mer frequency, TF over GST control) | 1.04 fold enrichment (6-mer frequency, TF over GST control) | 1 fold enrichment (6-mer frequency, TF over GST control) | 1.15 fold enrichment (6-mer frequency, TF over GST control) | 1.17 fold enrichment (6-mer frequency, TF over GST control) | 1.06 fold enrichment (6-mer frequency, TF over GST control) | 1.23 fold enrichment (6-mer frequency, TF over GST control) |
